Results: PubChem BioAssay
“And” between values parts separate entries of the source, which are not always exact repeats. Equal entries are not always repeated. Inconclusive results are not listed. The source made the active and inactive calls.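 Rule for the calls, unless noted: active = normalized viability below 100% at a tested concentration; inactive = the rest.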

Tests used:
[1] = modulation of C. elegans fzo-1 (AID 1259413; call rule not given here;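 note: fzo-1 mutant C. elegans worms in liquid wells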); conditions: C. elegans fzo-1 modulator screen, mean read-out; stronger effect = higher value
[2] = EMT-state selective cytotoxicity in co-culture – imaging, PC-3E GFP, TEM4-18 mCherry, primary screen (AID 1345086;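 active = compounds killing one labelled cell type while sparing the other, by normalised counts and ratio limits, not self-fluorescent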;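 for all read-outs here: cells exposed to compound for 72 h before imaging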;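 for red/green cell ratio (normalised): normalised mesenchymal count divided by normalised epithelial count so high means epithelial killing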); conditions: PC-3E GFP / TEM4-18 mCherry co-culture, imaging cell counts, at 1 µM; for red/green cell ratio (normalised): actives lie on both sides, counts scaled to control wells, 1 = unselective
[3] = viability loss in pontine glioma line – cell-based, SU-DIPG-IV, MIPE4.0, CellTiter-Glo, qHTS, dose response (AID 1347063; cut-off not given, nearly all actives have AC50 up to about 30 µM;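 note: compound exposure lasted 48 hours before the viability readout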); conditions: CellTiter-Glo ATP luminescence
[4] = growth inhibition of DIPG cells – cell-based, MIPE4.0 library, CellTiter-Glo luminescence, qHTS (AID 1347066; cut-off not given, nearly all actives have AC50 up to about 30 µM;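 note: cells exposed to compound for 48 hours before readout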); conditions: SU-DIPG-VI viability, CellTiter-Glo ATP luminescence
[5] = viability loss with induced miR-34 in A549 – imaging, A549 dox-inducible miR-34, nuclei and caspase counts, primary screen (AID 1347080;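 active = compounds whose cell count with miR-34 switched on is under 0.7 times the count with it off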); conditions: A549 miR-34 inducible, Hoechst nuclei count, 48 h
[6] = MELAS cybrid and Rieske KO viability enhancers – cell-based, MELAS cybrids, Rieske KO mouse fibroblasts, CellTiter-Glo, primary screen (AID 1508586;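 active = mean z-score across replicates of 1.96 or higher in either the MELAS or the Rieske mutant cell line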;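 note: z relative to plate mean and SD of compound and empty wells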); conditions: low glucose
[7] = viability loss in pontine glioma line – cell-based, SU-DIPG-XVII, MIPE5.0, CellTiter-Glo, qHTS, dose response (AID 1347060; cut-off not given, nearly all actives have AC50 up to about 26 µM); conditions: CellTiter-Glo ATP luminescence
[8] = viability loss in pontine glioma line – cell-based, SU-DIPG-XIII, MIPE4.0, CellTiter-Glo, qHTS, dose response (AID 1347061; cut-off not given, nearly all actives have AC50 up to about 37 µM;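 note: cells exposed to compound for 48 hours before readout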); conditions: CellTiter-Glo ATP luminescence
[9] = viability loss in pontine glioma line – cell-based, JHH-DIPG-1, MIPE4.0, CellTiter-Glo, qHTS, dose response (AID 1347062; cut-off not given, nearly all actives have AC50 up to about 27 µM); conditions: JHH-DIPG-1 viability, CellTiter-Glo ATP luminescence
[10] = viability loss in pontine glioma line – cell-based, SU-DIPG-XIII, MIPE5.0, CellTiter-Glo, qHTS, dose response (AID 1347064; cut-off not given, nearly all actives have AC50 up to about 23 µM); conditions: CellTiter-Glo ATP luminescence
[11] = viability loss in pontine glioma line – cell-based, SU-DIPG-XXV, MIPE5.0, CellTiter-Glo, qHTS, dose response (AID 1347065; cut-off not given, nearly all actives have AC50 up to about 26 µM;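 note: cells exposed to compound for 48 hours before ATP readout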); conditions: CellTiter-Glo ATP luminescence
[12] = growth inhibition of DIPG cells – cell-based, MIPE5.0 library, qHTS (AID 1347068; cut-off not given, nearly all actives have IC50 up to about 30 µM); conditions: SU-DIPG-XXV viability
[13] = blockers of cellular phospholipid synthesis – cell-based, LOPAC library, screen 4, primary screen (AID 1347384; call rule not given here); conditions: animal cells, phospholipid biosynthesis inhibition screen; at 10 µM
[14] = JHH-DIPG-1 glioma cell viability, MIPE5.0 library, CellTiter-Glo luminescence, qHTS (AID 1347067; cut-off not given, nearly all actives have AC50 up to about 26 µM;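 note: cells exposed to compound for 48 hours before readout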); conditions: JHH-DIPG-1 glioma viability, CellTiter-Glo ATP luminescence
[15] = compounds altering HSF1 focus formation in cells – imaging, Selleck Cancer Library (AID 1347162; in the data active = plate-normalised HSF1 focus index below about 0.46); conditions: human cells, HSF1 nuclear foci imaging, at 10 µM; SSMD: measured here: HSF1 foci SSMD mean; cell count: measured here: cell number; plate-normalised HSF1 focus index: stronger effect = lower value
[16] = drug combination growth inhibition, ovarian cancer – cell-based, oncology-focused library, rucaparib conditional, profiling panel (AID 1508598); conditions: patient-derived ovarian cancer cells, CellTiter-Glo viability, 144 h, stronger effect = lower value
[17] = measured here: epithelial PC-3E GFP cell survival
[18] = measured here: mesenchymal TEM4-18 mCherry cell survival
[19] = stronger effect = lower value, cell number ratio, induced over uninduced
[20] = measured here: relative caspase fold change +Dox/-Dox
[21] = measured here: total cells with miR-34 induction, stronger effect = lower value
[22] = measured here: total cells without miR-34 induction
[23] = MELAS cybrid survival, CellTiter-Glo 48 h, stronger effect = higher value
[24] = Rieske KO mouse fibroblast survival, CellTiter-Glo 72 h

## Cc1ccnc2c1NC(=O)c1cccnc1N2C1CC1
[1]
  mean signal: 208 (inactive)
[2]
  red/green cell ratio (normalised): 0.79 (inactive)
[2]; [17]
  normalised cell number: 1.34
[2]; [18]
  normalised cell number: 1.05
[3]
  AC50: 16.6 µM (active)
[4]
  outcome: inactive
[5]; [19]
  fold change: 0.867 (inactive) and 0.916 (inactive) and 0.818 (inactive)
[5]; [20]
  fold change: 1 and 1.53 and 1.78
[5]; [21]
  cell count: 8040 and 8950 and 7970
[5]; [22]
  cell count: 9270 and 9770 and 9750
[6]; [23]
  z-score: -0.331 (inactive) and -0.443 (inactive)
[6]; [24]
  z-score: 0.346 and -0.451

## COc1cc(OC)c(C(=O)CCCN2CCCC2)c(OC)c1
[1]
  mean signal: 255 (inactive)
[2]
  red/green cell ratio (normalised): 0.81 (inactive)
[2]; [17]
  normalised cell number: 1.24
[2]; [18]
  normalised cell number: 1
[7]
  outcome: inactive
[8]
  outcome: inactive
[9]
  outcome: inactive
[3]
  outcome: inactive
[10]
  outcome: inactive
[11]
  outcome: inactive
[4]
  outcome: inactive
[12]
  outcome: inactive
[5]; [19]
  fold change: 0.858 (inactive) and 0.948 (inactive) and 0.902 (inactive)
[5]; [20]
  fold change: 1.32 and 1.94 and 0.958
[5]; [21]
  cell count: 8900 and 10500 and 8390
[5]; [22]
  cell count: 10400 and 11000 and 9300
[6]; [23]
  z-score: -0.379 (inactive) and 0.339 (inactive)
[6]; [24]
  z-score: -0.346 and 0.199

## Cc1cn([C@H]2C=C[C@@H](CO)O2)c(=O)[nH]c1=O
[1]
  mean signal: 233 (inactive)
[2]
  red/green cell ratio (normalised): 0.8 (inactive)
[2]; [17]
  normalised cell number: 1.35
[2]; [18]
  normalised cell number: 1.09
[8]
  outcome: inactive
[9]
  outcome: inactive
[3]
  outcome: inactive
[4]
  outcome: inactive
[5]; [19]
  fold change: 0.956 (inactive) and 1.02 (inactive)
[5]; [20]
  fold change: 1.47 and 1.86
[5]; [21]
  cell count: 8230 and 8880
[5]; [22]
  cell count: 8610 and 8700
[13]
  outcome: inactive
[6]; [23]
  z-score: 0.426 (inactive)
[6]; [24]
  z-score: -0.562

## CC(C)(C#N)c1cc(Cn2cncn2)cc(C(C)(C)C#N)c1
[1]
  mean signal: 266 (inactive)
[2]
  red/green cell ratio (normalised): 1.37 (inactive)
[2]; [17]
  normalised cell number: 0.74
[2]; [18]
  normalised cell number: 1.02
[7]
  outcome: inactive
[8]
  outcome: inactive
[9]
  outcome: inactive
[11]
  outcome: inactive
[4]
  outcome: inactive
[14]
  outcome: inactive
[12]
  outcome: inactive
[5]; [19]
  fold change: 0.875 (inactive) and 0.939 (inactive) and 0.952 (inactive)
[5]; [20]
  fold change: 1 and 1.14
[5]; [21]
  cell count: 8530 and 7350 and 9720
[5]; [22]
  cell count: 9750 and 7820 and 10200
[15]
  SSMD: 1.85
  cell count: 7640
  plate-normalised HSF1 focus index: 1.07 (inactive)
[6]; [23]
  z-score: -0.386 (inactive) and -0.452 (inactive) and -0.582 (inactive)
[6]; [24]
  z-score: 0.599 and -0.518 and -0.151
[16]; at 0.000305 µM, OCI-C5x cells, with rucaparib 10 µM, 100% = cells with rucaparib alone
  viability: 109% (inactive)
[16]; at 0.000305 µM, OCI-C5x cells, without rucaparib
  viability: 102% (inactive)
[16]; at 0.000305 µM, OCI-P5x cells, with rucaparib 20 µM, 100% = cells with rucaparib alone
  viability: 98.5% (active)
[16]; at 0.000305 µM, OCI-P5x cells, without rucaparib
  viability: 90.6% (active)
[16]; at 0.00122 µM, OCI-C5x cells, with rucaparib 10 µM, 100% = cells with rucaparib alone
  viability: 107% (inactive)
[16]; at 0.00122 µM, OCI-C5x cells, without rucaparib
  viability: 98.9% (active)
[16]; at 0.00122 µM, OCI-P5x cells, with rucaparib 20 µM, 100% = cells with rucaparib alone
  viability: 102% (inactive)
[16]; at 0.00122 µM, OCI-P5x cells, without rucaparib
  viability: 95.3% (active)
[16]; at 0.00488 µM, OCI-C5x cells, with rucaparib 10 µM, 100% = cells with rucaparib alone
  viability: 115% (inactive)
[16]; at 0.00488 µM, OCI-C5x cells, without rucaparib
  viability: 107% (inactive)
[16]; at 0.00488 µM, OCI-P5x cells, with rucaparib 20 µM, 100% = cells with rucaparib alone
  viability: 104% (inactive)
[16]; at 0.00488 µM, OCI-P5x cells, without rucaparib
  viability: 100% (inactive)
[16]; at 0.0195 µM, OCI-C5x cells, with rucaparib 10 µM, 100% = cells with rucaparib alone
  viability: 113% (inactive)
[16]; at 0.0195 µM, OCI-C5x cells, without rucaparib
  viability: 107% (inactive)
[16]; at 0.0195 µM, OCI-P5x cells, with rucaparib 20 µM, 100% = cells with rucaparib alone
  viability: 110% (inactive)
[16]; at 0.0195 µM, OCI-P5x cells, without rucaparib
  viability: 104% (inactive)
[16]; at 0.0781 µM, OCI-C5x cells, with rucaparib 10 µM, 100% = cells with rucaparib alone
  viability: 105% (inactive)
[16]; at 0.0781 µM, OCI-C5x cells, without rucaparib
  viability: 109% (inactive)
[16]; at 0.0781 µM, OCI-P5x cells, with rucaparib 20 µM, 100% = cells with rucaparib alone
  viability: 108% (inactive)
[16]; at 0.0781 µM, OCI-P5x cells, without rucaparib
  viability: 109% (inactive)
[16]; at 0.313 µM, OCI-C5x cells, with rucaparib 10 µM, 100% = cells with rucaparib alone
  viability: 103% (inactive)
[16]; at 0.313 µM, OCI-C5x cells, without rucaparib
  viability: 108% (inactive)
[16]; at 0.313 µM, OCI-P5x cells, with rucaparib 20 µM, 100% = cells with rucaparib alone
  viability: 112% (inactive)
[16]; at 0.313 µM, OCI-P5x cells, without rucaparib
  viability: 113% (inactive)
[16]; at 1.25 µM, OCI-C5x cells, with rucaparib 10 µM, 100% = cells with rucaparib alone
  viability: 115% (inactive)
[16]; at 1.25 µM, OCI-C5x cells, without rucaparib
  viability: 115% (inactive)
[16]; at 1.25 µM, OCI-P5x cells, with rucaparib 20 µM, 100% = cells with rucaparib alone
  viability: 111% (inactive)
[16]; at 1.25 µM, OCI-P5x cells, without rucaparib
  viability: 112% (inactive)
[16]; at 5 µM, OCI-C5x cells, with rucaparib 10 µM, 100% = cells with rucaparib alone
  viability: 130% (inactive)
[16]; at 5 µM, OCI-C5x cells, without rucaparib
  viability: 115% (inactive)
[16]; at 5 µM, OCI-P5x cells, with rucaparib 20 µM, 100% = cells with rucaparib alone
  viability: 115% (inactive)
[16]; at 5 µM, OCI-P5x cells, without rucaparib
  viability: 109% (inactive)
